# Results reported in PMC11995724, “Antibiotic target discovery by integrated phenotypic and activity-based profiling of electrophilic fragments” (Cell chemical biology, 2025).
# About 110 (3.4%) of roughly 3,200 compounds showed an effect of 50% or more. Many of the other results were omitted from the sample, so strong results are more common in it than they were.
# Test system: T1, V. cholerae SAD30
# T1 construct: SAD30
# Set-up: species or system S. aureus MSSA476 (TSB) or V. cholerae SAD30 (LB); 384-well bacterial growth screen at 25 uM, OD600 relative to DMSO control
# Settings: relative growth, OD600, LB; 25 µM; inhibitor
row,Structure (SMILES),% of control remaining [%]
1,"C[C@@H](NC(=O)CCl)c1ccccc1 [6-O20, 2-chloro-N-[(1R)-1-phenylethyl]acetamide]",94.0373
2,"N#CC(=Cc1ccc(O)cc1)C(=O)Nc1cc(Cl)ccc1Cl [9-F03, 2-cyano-N-(2,5-dichlorophenyl)-3-(4-hydroxyphenyl)prop-2-enamide]",117.947
3,"Cc1cc(C(=O)CCl)c(C)c(C)c1C [10-I06, 2-chloro-1-(2,3,4,5-tetramethylphenyl)ethan-1-one]",98.9675
4,"C=CC(=O)N1CCCCC(S(C)(=O)=O)C1 (stereo not shown) [2-E17, 1-(3-methanesulfonylazepan-1-yl)prop-2-en-1-one]",92.6662
5,"C=CC(=O)N1CCC(C(=O)NCCc2c(C)n[nH]c2C)CC1 [2-D04, N-[2-(3,5-dimethyl-1H-pyrazol-4-yl)ethyl]-1-(prop-2-enoyl)piperidine-4-carboxamide]",106.099
6,"CCn1nc(C)c(CNC(=O)CCl)c1C [7-P10, 2-chloro-N-[(1-ethyl-3,5-dimethyl-1H-pyrazol-4-yl)methyl]acetamide]",85.1148
7,"C=CC(=O)Nc1cc(CC(C)(C)C)no1 [1-I19, N-[3-(2,2-dimethylpropyl)-1,2-oxazol-5-yl]prop-2-enamide]",92.9746
8,"O=C1C=CC(=O)N1c1ccc(OC(F)F)cc1 [10-P11, 1-[4-(difluoromethoxy)phenyl]-2,5-dihydro-1H-pyrrole-2,5-dione]",36.7816
9,"O=C(CCl)Nc1cccc(Oc2ccccc2)c1 [4-P19, 2-chloro-N-(3-phenoxyphenyl)acetamide]",96.6142
10,"N#CC(=Cc1cnc(-c2ccccc2)nc1)C(=O)NCc1ccco1 [9-M14, 2-cyano-N-[(furan-2-yl)methyl]-3-(2-phenylpyrimidin-5-yl)prop-2-enamide]",95.2413
11,"O=C(CCl)Cc1ccc(Cl)c(Cl)c1 [10-E15, 1-chloro-3-(3,4-dichlorophenyl)propan-2-one]",25.5601
12,"CC(Cl)C(=O)N[C@H]1C[C@H](C)S(=O)(=O)c2sccc21 (stereo partly drawn) [6-B22, 2-chloro-N-[(2S,4S)-2-methyl-1,1-dioxo-2H,3H,4H-1lambda6-thieno[2,3-b]thiopyran-4-yl]propanamide]",103.289
13,"Cc1c(Cl)cccc1N1C(=O)C=CC1=O [10-B17, 1-(3-chloro-2-methylphenyl)-2,5-dihydro-1H-pyrrole-2,5-dione]",23.3781
14,"CS(=O)(=O)NCCc1ccc(C(=O)CCl)cc1 [10-D06, N-{2-[4-(2-chloroacetyl)phenyl]ethyl}methanesulfonamide]",99.5909
15,"Cc1cc(C(=O)CCl)c(C)n1-c1cc(Cl)cc(Cl)c1 [10-I04, 2-chloro-1-[1-(3,5-dichlorophenyl)-2,5-dimethyl-1H-pyrrol-3-yl]ethan-1-one]",87.746
16,"CN1c2ccccc2C(NC(=O)CCl)CS1(=O)=O (stereo not drawn) [7-L04, 2-chloro-N-(1-methyl-2,2-dioxo-3,4-dihydro-1H-2lambda6,1-benzothiazin-4-yl)acetamide]",88.9476
17,"C=CC(=O)NCc1csc(C(C)(C)C)n1 [2-C09, N-[(2-tert-butyl-1,3-thiazol-4-yl)methyl]prop-2-enamide]",91.5854
18,"O=C(CCl)Nc1nnc(-c2ccccc2Cl)s1 [6-K17, 2-chloro-N-[5-(2-chlorophenyl)-1,3,4-thiadiazol-2-yl]acetamide]",95.8574
19,"Cc1ccc(Sc2ccc(NC(=O)CCl)cc2)cc1C [4-G03, 2-chloro-N-{4-[(3,4-dimethylphenyl)sulfanyl]phenyl}acetamide]",107.311
20,"C=CC(=O)N1CCC(C(=O)Nc2ccc3c(c2)CCN3C(N)=O)CC1 [3-E16, 5-[1-(prop-2-enoyl)piperidine-4-amido]-2,3-dihydro-1H-indole-1-carboxamide]",90.5017
21,"CC(Cl)C(=O)c1ccc(NS(C)(=O)=O)cc1 (stereo not shown) [10-A08, N-[4-(2-chloropropanoyl)phenyl]methanesulfonamide]",98.4999
22,"O=C1C=CC(=O)N1c1ccc(Oc2ccccc2)cc1 [10-F17, 1-(4-phenoxyphenyl)-2,5-dihydro-1H-pyrrole-2,5-dione]",26.1835
23,"O=C(CCl)Nc1ccccc1F [4-M16, 2-chloro-N-(2-fluorophenyl)acetamide]",98.3394
24,"N#CC(=Cc1ccc(O)cc1)C(=O)NCCc1c(F)cccc1F [9-I16, 2-cyano-N-[2-(2,6-difluorophenyl)ethyl]-3-(4-hydroxyphenyl)prop-2-enamide]",83.8205
25,"Cc1cc(C(=O)CCl)c(C)n1-c1cccc([N+](=O)[O-])c1 [10-B16, 2-chloro-1-[2,5-dimethyl-1-(3-nitrophenyl)-1H-pyrrol-3-yl]ethan-1-one]",67.329

row,Structure (SMILES),% of control remaining [%]
1,"Cc1ccc(C)c(N2C(=O)C=CC2=O)c1 [10-F13, 1-(2,5-dimethylphenyl)-2,5-dihydro-1H-pyrrole-2,5-dione]",31.3267
2,"COC(=O)c1ccc2[nH]cc(C(=O)CCl)c2c1 [10-D05, methyl 3-(2-chloroacetyl)-1H-indole-5-carboxylate]",99.1233
3,"C=CC(=O)Nc1ccc(Cl)cc1F [1-I10, N-(4-chloro-2-fluorophenyl)prop-2-enamide]",88.0419
4,"CC(Cl)C(=O)Nc1cc(C(F)(F)F)ccc1Cl (stereo not drawn) [4-N15, 2-chloro-N-[2-chloro-5-(trifluoromethyl)phenyl]propanamide]",99.8922
5,"C=CC(=O)N1CCCC(CS(=O)(=O)NC)C1 (stereo not shown) [2-E18, N-methyl-1-[1-(prop-2-enoyl)piperidin-3-yl]methanesulfonamide]",95.4453
6,"CC(C)NC(=O)C(C#N)=Cc1c(Cl)nc2ccccn12 [9-A11, 3-{2-chloroimidazo[1,2-a]pyridin-3-yl}-2-cyano-N-(propan-2-yl)prop-2-enamide]",91.8423
7,"CC(Cl)C(=O)N1Cc2ccccc2OCC1C (stereo not drawn) [7-F11, 2-chloro-1-(3-methyl-2,3,4,5-tetrahydro-1,4-benzoxazepin-4-yl)propan-1-one]",75.731
8,"N#CC(=Cc1ccc(-c2ccccc2Cl)o1)C(=O)N1CCCCC1 [8-F20, 3-[5-(2-chlorophenyl)furan-2-yl]-2-(piperidine-1-carbonyl)prop-2-enenitrile]",64.378
9,"O=C(CCl)Cc1ccc(F)cc1Cl [10-E19, 1-chloro-3-(2-chloro-4-fluorophenyl)propan-2-one]",21.0403
10,"Cc1ccc(C(=O)C(C)Cl)cc1C (stereo not drawn) [10-B20, 2-chloro-1-(3,4-dimethylphenyl)propan-1-one]",99.2792
11,"Cc1c(Cl)cccc1NC(=O)CNC(=O)CCl [5-N20, 2-chloro-N-{[(3-chloro-2-methylphenyl)carbamoyl]methyl}acetamide]",102.049
12,"Cn1ccnc1C(=O)CCl [10-C15, 2-chloro-1-(1-methyl-1H-imidazol-2-yl)ethan-1-one]",101.461
13,"Cc1cc(C(=O)CCl)c(C)n1-c1ccc(OC(F)(F)F)cc1 [10-G04, 2-chloro-1-{2,5-dimethyl-1-[4-(trifluoromethoxy)phenyl]-1H-pyrrol-3-yl}ethan-1-one]",98.344
14,"O=C1C=CC(=O)N1c1ccccc1Sc1ccccc1 [10-K12, 1-[2-(phenylsulfanyl)phenyl]-2,5-dihydro-1H-pyrrole-2,5-dione]",28.0538
15,"O=C1C=CC(=O)N1c1ccc2ccccc2c1 [10-D07, 1-(naphthalen-2-yl)-2,5-dihydro-1H-pyrrole-2,5-dione]",22.2872
16,"C=CC(=O)NCC(=C)c1ccccc1 [2-B09, N-(2-phenylprop-2-en-1-yl)prop-2-enamide]",87.2624
17,"Cc1ccc(NC(=O)C2(CNC(=O)C(C)Cl)CCCC2)cc1C (stereo not shown) [7-J13, 1-[(2-chloropropanamido)methyl]-N-(3,4-dimethylphenyl)cyclopentane-1-carboxamide]",74.8059
18,"O=C(CCl)c1ccc(O)cc1O [10-C14, 2-chloro-1-(2,4-dihydroxyphenyl)ethan-1-one]",100.682
19,"COc1ccc(C2CCCN2C(=O)CCl)c(OC)c1 (stereo not shown) [4-P22, 2-chloro-1-[2-(2,4-dimethoxyphenyl)pyrrolidin-1-yl]ethan-1-one]",115.247
20,"Cc1nc(C)c(C(=O)CCl)o1 [10-N08, 2-chloro-1-(2,4-dimethyl-1,3-oxazol-5-yl)ethan-1-one]",41.4572
21,"C=CCNC(=O)C(C#N)=Cc1cccc(C(F)(F)F)c1 [8-L09, 2-cyano-N-(prop-2-en-1-yl)-3-[3-(trifluoromethyl)phenyl]prop-2-enamide]",71.8559
22,"COc1ccc(C=C(C#N)C(=O)Nc2ccccc2)cc1 [8-A05, 2-cyano-3-(4-methoxyphenyl)-N-phenylprop-2-enamide]",91.9782
23,"N#CC(=Cc1cccc(Oc2ccccc2)c1)C(=O)N1CCCC1 [9-F06, 3-(3-phenoxyphenyl)-2-(pyrrolidine-1-carbonyl)prop-2-enenitrile]",85.724
24,"Cc1ccc(C(=O)CCl)o1 [10-A09, 2-chloro-1-(5-methylfuran-2-yl)ethan-1-one]",117.514
